The values below come from PubChem BioAssay AID727 (The Scripps Research Institute Molecular Screening Center, 2007).

Hit rate of the full screen: of about 97,000 compounds, about 810 (0.84%) were called active. The sample as a whole holds a higher share of actives than the screen did. Unmarked numbers belong to inactive results. No stated cut-off is given here; in the data, active means inhibition above about 19%; inactive means the rest.

Chain of Focal adhesion kinase 1 (Homo sapiens) (Q05397 whole entry, looked up): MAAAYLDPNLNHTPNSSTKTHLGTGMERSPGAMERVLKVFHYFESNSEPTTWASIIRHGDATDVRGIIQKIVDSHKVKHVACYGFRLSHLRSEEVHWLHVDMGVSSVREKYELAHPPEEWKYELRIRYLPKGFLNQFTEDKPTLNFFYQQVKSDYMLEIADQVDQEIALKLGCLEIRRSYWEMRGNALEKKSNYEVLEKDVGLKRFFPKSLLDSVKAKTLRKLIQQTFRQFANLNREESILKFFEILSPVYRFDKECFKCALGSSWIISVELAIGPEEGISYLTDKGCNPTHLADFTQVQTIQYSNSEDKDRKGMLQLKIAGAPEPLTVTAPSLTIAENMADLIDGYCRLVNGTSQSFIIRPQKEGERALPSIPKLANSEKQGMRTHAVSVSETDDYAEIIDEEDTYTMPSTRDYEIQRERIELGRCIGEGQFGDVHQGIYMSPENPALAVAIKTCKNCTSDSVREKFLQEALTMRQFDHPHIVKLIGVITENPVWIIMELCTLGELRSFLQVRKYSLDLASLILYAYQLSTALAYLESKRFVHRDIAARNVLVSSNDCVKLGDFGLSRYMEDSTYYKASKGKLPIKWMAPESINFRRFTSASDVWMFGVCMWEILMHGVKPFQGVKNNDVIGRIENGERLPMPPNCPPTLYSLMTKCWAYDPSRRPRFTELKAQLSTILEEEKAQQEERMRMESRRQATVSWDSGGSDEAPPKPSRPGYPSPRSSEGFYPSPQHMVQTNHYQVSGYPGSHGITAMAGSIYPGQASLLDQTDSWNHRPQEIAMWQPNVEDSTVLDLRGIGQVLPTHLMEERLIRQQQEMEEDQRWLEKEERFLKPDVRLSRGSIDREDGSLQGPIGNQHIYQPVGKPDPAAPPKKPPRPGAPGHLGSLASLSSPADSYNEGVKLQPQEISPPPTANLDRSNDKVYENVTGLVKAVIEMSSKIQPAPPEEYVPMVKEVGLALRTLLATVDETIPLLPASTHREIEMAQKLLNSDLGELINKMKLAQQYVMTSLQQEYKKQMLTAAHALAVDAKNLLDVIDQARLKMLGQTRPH

The assay concerns the target Focal adhesion kinase 1 (Homo sapiens) (UniProt Q05397). Kind of assay: human PTK2 enzyme activity blockers – biochemical, primary screen (AID 727).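 Further: 0% = DMSO and 100% = reference compound high control.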 The note with it: biochemical FAK kinase activity assay; hits give high values;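 tested at 7 µM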.
With `OCCN(Cc1ccccc1)Cc1ccc(Cl)cc1`, the inhibition was 1.29%.

Turning to `CCOC(=O)c1c(NC(=O)CSc2nnc(CNc3ccc(C)cc3C)o2)sc(C)c1C`, the inhibition is 0.35%.

`O=C(/C=C/c1ccco1)Nc1cccc(-c2nc3ccccc3[nH]2)c1`: the inhibition is 1.17%.

Take `COc1ccc(CCn2c(=N)c(C(=O)NCc3ccco3)cc3c(=O)n4cccc(C)c4nc32)cc1`: the inhibition is 1.33%.

With `CCOC(=O)CNC(=O)CSc1nnnn1-c1cc(C)ccc1C`, the inhibition is -0.99%.

Take `CN(C)CCNC(=O)Nc1cccc(Cl)c1Cl`: the inhibition was -0.62%.

In the case of `Cc1cccc(N(C(=O)Cc2cccs2)C(C(=O)NC2CCCC2)c2ccsc2)c1` (configuration not stated), the inhibition is 2.56%.

Turning to `O=C(NC1CCN(C(=S)NCc2ccco2)CC1)c1ccc(F)cc1`, the inhibition is 2.16%.

Regarding `Cc1[nH]n(-c2ccc([N+](=O)[O-])cc2)c(=O)c1C=NCCN1CCN(C(=O)c2ccccc2F)CC1`, the inhibition was 6.47%.

Take `Cc1cc(C)n(-c2nc(SCC(=O)N3CCCC3)c3c4c(sc3n2)CCCC4)n1`: the inhibition is 1.79%.

On to `O=C(c1ccc2c(c1)C(=O)N(c1ccc(Cl)cc1)C2=O)N1CCN(c2ccccn2)CC1`, for which the inhibition was 22.9% (active).

Regarding `Cn1c(SCC(=O)N2CCCc3ccccc32)nc2ccccc2c1=O`, the inhibition was 37.7% (active).

As to `O=C(Nc1ccccc1)c1cccnc1Nc1ccccc1`, the inhibition is 1.76%.

For `CC1Cc2ccccc2N1C(=O)c1cc2sccc2n1Cc1ccccc1` (configuration not stated), the inhibition was -0.85%.

`Cc1ccccc1OC(=O)Cn1c(C(F)(F)F)nc2ccccc21`: the inhibition was -3.25%.

As to `CCN(CC)c1nc(-c2ccccc2)cc(C(F)(F)F)c1C#N`, the inhibition was 4.59%.

Turning to `OC(CN=c1sc2ccccc2n1CC(O)COc1ccccc1)COc1ccccc1` (configuration not stated), the inhibition is 0.61%.

For the compound `CC(=O)c1cccc(NC(=O)N2CCCC2C(=O)NCCc2ccccc2)c1` (configuration not stated), the inhibition was -0.1%.

In the case of `COc1ccc(-c2[nH]nc(-c3ccccc3)c2-c2nc3ccccc3[nH]2)cc1`, the inhibition was -5.4%.

For `CN(Cc1ccccc1)C(=O)COc1ccccc1`, the inhibition was -1.65%.

Consider `FC(F)(F)c1nnc2sc(-c3ccco3)nn12`, for which the inhibition is -8.22%.

Regarding `Cc1cc(=O)oc(C)c1C(=O)N1CCCCC1`, the inhibition was -3.95%.

For the compound `CCc1ccc2nc3sc(C(=O)Nc4nnc(CC)s4)c(N)c3cc2c1`, the inhibition was 33.3% (active).

Regarding `CCOC(=O)c1c(N)sc(C(C)=O)c1C`, the inhibition is -0.36%.

Turning to `CC(=NCc1ccc2c(c1)OCO2)C1=C(O)c2ccccc2C1=O`, the inhibition was 6.12%.

For the compound `Cc1ccc(C(c2nnnn2CS(=O)(=O)c2ccc(C)cc2)N2CCC(C)CC2)cc1` (configuration not stated), the inhibition is -7.49%.

In the case of `CC1(C)C2CCC13CS(=O)(=O)NC3C2` (configuration not stated), the inhibition was -2.12%.

A word on the inhibition: it is the relative decrease from the control value, in per cent.
